Several values for one entry are separate records, joined by “and”; a condition that tells them apart may be missing. Identical values can stand only once. Screen size: about 5,500 compounds; about 2,000 (36%) were called active. Inconclusive results (about 18%) are left out. No stated cut-off is given here; in the data, active means normalized growth mostly below about 0.91 (no sharp cut-off); inconclusive means no clear call, values can overlap the other calls; inactive means mostly above about 0.92. Some of the results follow.
Assay: chemical genetic growth profiling, strain panel (AID 1159580);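 further: tested at 20 µM; growth read once vehicle control cultures reached saturation at 30 °C; 1 = growth at the plate median or of vehicle wells; lower values mean less growth of the strain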
Conditions: S. cerevisiae deletion strains, growth OD

Measured: normalized growth

NS(=O)(=O)c1cc2c(cc1C(F)(F)F)NC(Cc1ccccc1)NS2(=O)=O (stereo not drawn)
inactive: locus YAL021C, strain ccr4, active compounds read low 1 | locus YAL026C, strain drs2, active compounds read low 0.979 | locus YAL030W, strain snc1, active compounds read low 0.989 | locus YBL061C, strain skt5, active compounds read low 0.986 | locus YBR009C, strain hhf1, active compounds read low 0.988 | locus YBR021W, strain FUR4, active compounds read low 1.02 | locus YBR023C, strain chs3, active compounds read low 0.992 | locus YBR171W, strain sec66, active compounds read low 0.981 | locus YBR229C, strain ROT2, active compounds read low 1 | locus YBR231C, strain swc5, active compounds read low 0.986 | locus YBR279W, strain paf1, active compounds read low 1 | locus YCL011C, strain gbp2, active compounds read low 0.973 | locus YCL016C, strain dcc1, active compounds read low 0.988 | locus YCL029C, strain bik1, active compounds read low 1.01 | locus YCL061C, strain MRC1, active compounds read low 0.991 | locus YCL069W, strain vba3, active compounds read low 1 | locus YCR088W, strain abp1, active compounds read low 0.993 | locus YDL005C, strain med2, active compounds read low 0.991 | locus YDL035C, strain GPR1, active compounds read low 1.02 | locus YDL040C, strain nat1, active compounds read low 1.01 | locus YDL074C, strain BRE1, active compounds read low 0.969 | locus YDL101C, strain DUN1, active compounds read low 1 | locus YDL134C, strain PPH21, active compounds read low 1.02 | locus YDL185W, strain tfp1, active compounds read low 1.01 | locus YDL192W, strain arf1, active compounds read low 1.01 | locus YDR001C, strain nth1, active compounds read low 0.98 | locus YDR069C, strain doa4, active compounds read low 0.997 | locus YDR101C, strain arx1, active compounds read low 0.985 | locus YDR137W, strain rgp1, active compounds read low 0.977 | locus YDR159W, strain sac3, active compounds read low 0.991 | locus YDR162C, strain NBP2, active compounds read low 1.01 | locus YDR195W, strain ref2 0.983 | locus YDR297W, strain sur2, active compounds read low 0.986 | locus YDR318W, strain mcm21, active compounds read low 1.01 | locus YDR334W, strain swr1, active compounds read low 0.953 | locus YDR335W, strain msn5, active compounds read low 0.991 | locus YDR388W, active compounds read low 1.01 | locus YDR392W, strain spt3, active compounds read low 0.943 | locus YDR502C, strain sam2, active compounds read low 0.996 | locus YEL003W, strain gim4, active compounds read low 0.983 | locus YEL037C, strain rad23, active compounds read low 0.984 | locus YEL061C, strain CIN8 (second series), active compounds read low 0.989 | locus YEL061C, strain CIN8, active compounds read low 1 | locus YER015W, strain faa2, active compounds read low 0.992 | locus YER016W, strain bim1, active compounds read low 0.992 | locus YER110C, active compounds read low 1.02 | locus YER111C, strain swi4, active compounds read low 0.999 | locus YER155C, strain BEM2 (second series), active compounds read low 0.974 | locus YER155C, strain BEM2, active compounds read low 0.999 | locus YER167W, strain BCK2, active compounds read low 1.01 | locus YFR010W, strain ubp6, active compounds read low 0.971 | locus YGL078C, strain dbp3, active compounds read low 0.995 | locus YGL086W, strain mad1, active compounds read low 0.99 | locus YGL167C, strain pmr1, active compounds read low 0.989 | locus YGL173C, strain kem1, active compounds read low 0.981 | locus YGL227W, strain vid30, active compounds read low 1 | locus YGL240W, strain doc1, active compounds read low 0.984 | locus YGL248W, strain PDE1, active compounds read low 0.999 | locus YGL253W, strain hxk2, active compounds read low 0.998 | locus YGR135W, strain pre9, active compounds read low 1.04 | locus YGR229C, strain SMI1, active compounds read low 1 | locus YGR252W, strain gcn5, active compounds read low 1.01 | locus YHR013C, strain ard1, active compounds read low 0.967 | locus YHR027C, strain rpn1, active compounds read low 0.971 | locus YHR030C, strain SLT2, active compounds read low 1 and 0.973 | locus YHR079C, strain IRE1 (second series), active compounds read low 1.01 | locus YHR079C, strain IRE1, active compounds read low 0.98 | locus YHR094C, strain hxt1, active compounds read low 1.01 | locus YHR129C, strain ARP1, active compounds read low 1.01 | locus YHR142W, strain chs7, active compounds read low 0.96 | locus YHR200W, strain rpn10, active compounds read low 1.01 | locus YIL066C, strain RNR3, active compounds read low 0.999 | locus YIL073C, strain SPO22, active compounds read low 1.05 | locus YIL125W, strain kgd1, active compounds read low 0.999 | locus YIR030C, strain dcg1, active compounds read low 1.01 | locus YJL092W, strain hpr5, active compounds read low 1 | locus YJL095W, strain BCK1 (second series), active compounds read low 0.997 | locus YJL095W, strain BCK1, active compounds read low 0.97 and 0.978 | locus YJL115W, strain asf1, active compounds read low 0.966 | locus YJL129C, strain trk1, active compounds read low 1 | locus YJL134W, strain LCB3, active compounds read low 1 | locus YJL154C, strain vps35, active compounds read low 0.985 | locus YJL164C, strain tpk1, active compounds read low 0.984 | locus YJL166W, strain qcr8, active compounds read low 0.97 | locus YJL168C, strain set2, active compounds read low 1.01 | locus YJL187C, strain SWE1 (second series), active compounds read low 0.984 | locus YJL187C, strain SWE1, active compounds read low 0.994 | locus YJR043C, strain POL32, active compounds read low 0.982
